Measurements reported in ChEMBL document CHEMBL3433997, “St. Jude Leishmania screening dataset” (2016).

What was measured:
Type in all cases: functional
[1] = target: Solute carrier family 2, facilitated glucose transporter member 1 (Homo sapiens) (UniProt P11166); assay: ST_JUDE_LEISH: Cytotoxicity at 2uM final concentration against transgenic Leishmania Mexicana promastigotes LmGLUT1 that are glucose transport deficient and complemented with the human glucose transporter GLUT1. Activity is measured by DNA content using SYBR green in vitro
[2] = target: Hexose transporter 1 (Plasmodium falciparum) (UniProt O97467); assay: ST_JUDE_LEISH: Cytotoxicity at 2uM final concentration against transgenic Leishmania Mexicana promastigotes LmPfHT that are glucose transport deficient and complemented with the Plasmodium falciparum hexose transporter. Activity is measured by DNA content using SYBR green in vitro
[3] = target: Glucose transporter (Leishmania mexicana) (UniProt O61059); assay: ST_JUDE_LEISH: Cytotoxicity at 2uM final concentration against transgenic Leishmania Mexicana promastigotes LmGT2 that are glucose transport deficient and complemented with the L. Mexicana glucose transporter 2. Activity is measured by DNA content using SYBR green in vitro

Sequence of Solute carrier family 2, facilitated glucose transporter member 1 (Homo sapiens) (P11166 whole entry): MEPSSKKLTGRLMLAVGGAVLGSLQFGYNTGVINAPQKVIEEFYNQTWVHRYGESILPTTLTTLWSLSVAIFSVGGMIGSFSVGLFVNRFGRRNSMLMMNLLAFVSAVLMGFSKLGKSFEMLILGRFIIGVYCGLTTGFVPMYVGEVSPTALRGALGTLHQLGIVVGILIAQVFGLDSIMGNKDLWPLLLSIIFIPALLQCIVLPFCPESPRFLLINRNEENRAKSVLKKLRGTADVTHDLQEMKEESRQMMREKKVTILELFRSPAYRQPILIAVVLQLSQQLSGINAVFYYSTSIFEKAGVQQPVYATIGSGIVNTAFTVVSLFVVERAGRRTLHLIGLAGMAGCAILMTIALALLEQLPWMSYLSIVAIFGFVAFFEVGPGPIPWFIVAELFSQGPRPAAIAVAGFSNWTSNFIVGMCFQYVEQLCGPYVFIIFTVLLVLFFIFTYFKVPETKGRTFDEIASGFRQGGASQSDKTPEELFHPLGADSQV

Row | SMILES | inhibition [1] [%] | inhibition [2] [%] | inhibition [3] [%]
1 | COc1ccc(NC(=O)NC2CCN(CCCCCNC(=O)/C=C/c3ccc(Cl)c(Cl)c3)C2)c(OC)c1 (stereo not drawn) | -1.78 | -1.48 | 2.83
2 | Cc1cccc(CNc2nc(C)cc(N[C@@H](Cc3ccccc3)C(=O)NCCOc3ccccc3)n2)c1 | 16.6 | 15.8 | 11.4
3 | COc1ccc2nccc([C@@H](O)CN3CCC(NCc4cc5cc(Cl)ccc5[nH]4)CC3)c2c1 | 12.5 | 28.1 | 2.75
4 | COc1cc2c(cc1OC)-c1cc(=Nc3c(C)cc(C)cc3C)n(C)c(=O)n1CC2 | 0.22 | 2.72 | 0.49
5 | CCOc1ccc(C2CCN(CCN3CCC(NC(=O)c4ccc(-c5ccc(C(F)(F)F)cc5)cc4)CC3)CC2)c(OCC2CC2)c1 | 3.99 | 3 | 2.81
6 | CN(C)S(=O)(=O)c1ccc(C(=O)N(c2nc(-c3ccccc3)cs2)C2CCCCC2)cc1 | 3.2 | 3.31 | 2.06
7 | CC[C@H](N/C(=N\c1ccc(-c2ccccc2)cc1)Nc1ccc(C#N)cc1O)c1ccccc1 | 4.55 | 3.4 | 2.55
8 | CCOc1ccc(-c2nonc2NC(=O)c2ccc(F)cc2)cc1OCC | -2.77 | 2 | 1.5
9 | COc1cc(F)c2ncc(F)c(CCN3C[C@H](CNCc4ccc5c(n4)NC(=O)CS5)[C@H](O)C3)c2c1 | 0.13 | 1.28 | -0.04
10 | Cc1cccc(CNc2nc(C)cc(NCCC(=O)Nc3ccccc3)n2)c1 | 10.3 | 11.3 | 5.57
11 | Oc1cccc(-c2nc(-c3cccc(I)c3)c(-c3ccc(-c4nc(-c5cccc(O)c5)[nH]c4-c4cccc(I)c4)cc3)[nH]2)c1 | 4.52 | 4.72 | 4.57
